Measured values from PubChem BioAssay AID1259372 (The Scripps Research Institute Molecular Screening Center, 2018).
Screen size: about 4,700 compounds; about 760 (16%) were called active.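 Rule for the calls: active = inhibition above a cutoff derived from the DMSO control wells (cut at about 28% in these data); inactive = the rest.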 The list is a sample of the results.

molecular target: Microphthalmia-associated transcription factor (Homo sapiens) (UniProt O75030); assay: blockers of human MITF dimerization – biochemical, AlphaScreen, triplicate, confirmation (AID 1259372); details: AlphaScreen MITF homodimerization, biotin/His-MITF beads; at 2.6 µM; hits give high values
Sequence (O75030 whole entry, looked up): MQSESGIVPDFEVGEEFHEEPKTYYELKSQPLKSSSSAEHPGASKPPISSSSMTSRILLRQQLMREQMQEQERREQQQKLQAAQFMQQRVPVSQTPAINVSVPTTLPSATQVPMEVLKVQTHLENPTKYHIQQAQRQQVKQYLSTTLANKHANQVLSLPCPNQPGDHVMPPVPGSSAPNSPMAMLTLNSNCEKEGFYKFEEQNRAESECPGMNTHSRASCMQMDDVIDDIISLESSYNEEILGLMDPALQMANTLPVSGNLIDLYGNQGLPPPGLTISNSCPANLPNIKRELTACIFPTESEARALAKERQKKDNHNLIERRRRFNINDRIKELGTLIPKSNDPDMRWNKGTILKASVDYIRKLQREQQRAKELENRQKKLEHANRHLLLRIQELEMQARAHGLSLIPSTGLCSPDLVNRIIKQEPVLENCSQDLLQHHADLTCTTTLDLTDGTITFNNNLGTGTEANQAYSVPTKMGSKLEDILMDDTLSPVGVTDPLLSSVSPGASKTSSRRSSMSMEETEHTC

SMILES | inhibition
O=C(CNCc1cccnc1)Nc1ccc(C(=O)N2CCCCC2)cc1 | 7.91% (inactive)
CC(C)(C)n1nnnc1C(c1ccc2ncccc2c1)N1CCSCC1 (stereo unspecified) | 20.3% (inactive)
CCOc1ccccc1N1CCN(Cc2cc(OC)c(O)c([N+](=O)[O-])c2)CC1 | 32.4% (active)
Cc1ccc(C(C)C)c(OCCN2CCNCC2)c1 | -8.7% (inactive)
O=C(OCCN1CCOCC1)c1c(Cl)nc2sccn12 | 9.99% (inactive)
C=CCc1cc(C)ccc1OCCCn1ccnc1 | -1.07% (inactive)
CCS(=O)(=O)N1CCN(C2CCCCC2C)CC1 (stereo unspecified) | -1.17% (inactive)
COc1ccc(Cn2nnc(C(=O)Nc3cccc(Cl)c3)c2N)cc1 | 8.84% (inactive)
CCc1ccc(NC(=O)CS(=O)CC(=O)NCCCc2ccccc2)cc1 (stereo unspecified) | 44.5% (active)
COC(=O)CSc1nc(C2CC2)nc2ccccc12 | 5.56% (inactive)
Cc1cccnc1NC(=O)CSc1nnc(COc2ccc(C(C)C)cc2)n1C | 5.99% (inactive)
CC(=O)N1CCN(C(=O)c2ccc(N3CC4CC(C3)c3cccc(=O)n3C4)c(NC(=O)c3cccnc3)c2)CC1 (stereo unspecified) | -11.6% (inactive)
COc1ccc2c(c1)CC(C(=O)Nc1ccc(-c3cn[nH]c3)cc1OCC(N)=O)CO2 (stereo unspecified) | 40.3% (active)
Cc1cccc(CSc2n[nH]c(=O)[nH]c2=O)c1 | -2.69% (inactive)
COc1ccc(CN2CCN(Cc3cccc(Br)c3)CC2)c(OC)c1 | 8.87% (inactive)
Clc1cccc(CN2CCN(C3CCCC3)CC2)c1 | 12.9% (inactive)
CCN(CC)C(=O)C1CCCN(Cc2cccc(Cl)c2)C1 (stereo unspecified) | -2.94% (inactive)
O=[N+]([O-])c1ccc(OCc2nnc(SCCN3CCOCC3)n2-c2ccccc2)cc1 | 2.94% (inactive)
c1ccc(-n2cc(CN3CCOCC3)c(-c3ccc4c(c3)OCCO4)n2)cc1 | 13.2% (inactive)
COc1ccc(-c2nc(Nc3cc(OC)c(OC)c(OC)c3)c3[nH]cnc3n2)cc1 | 14% (inactive)
COc1ccc(C(=O)N2CCN(Cc3ccccc3C(F)(F)F)CC2)cc1OC | 3.61% (inactive)
c1cc2c(cc1CN1CCN(C3CCCC3)CC1)OCO2 | -0.1% (inactive)
COc1cc(CN2CCN(Cc3ccco3)CC2)c([N+](=O)[O-])cc1OC | 16.3% (inactive)
O=C(C1CCN(Cc2nc3ccccc3[nH]2)CC1)N1CCN(c2ccccn2)CC1 | 0.24% (inactive)
COc1cccc(CN2CCC(C(=O)NCCc3ccccc3)CC2)c1 | 8.72% (inactive)
Cc1cc(S(=O)(=O)Nc2ccc3c(c2)OCCO3)ccc1-n1cnnn1 | 5.76% (inactive)

SMILES | inhibition
COc1cccc(-c2ncnn2-c2sc3c(c2C#N)CCCCC3)c1 | -10.4% (inactive)
O=C(CCC(=O)OCc1ccc(Cl)cc1)Nc1ccc([N+](=O)[O-])cc1 | 13.1% (inactive)
Cn1c(-c2ccc(F)cc2)cnc1NCc1cccnc1 | -19.5% (inactive)
Clc1ccc(CN2CCN(CC3CC=CCC3)CC2)cc1 (stereo unspecified) | -2.27% (inactive)
Cc1ccccc1NC(=O)NCCOc1cc(N2CCCC2)ncn1 | 6.75% (inactive)
COc1cccc(CN2CCN(Cc3ccc(C(F)(F)F)cc3)CC2)c1OC | 1.8% (inactive)
CSc1ccc(CN2CCN(S(=O)(=O)c3ccc([N+](=O)[O-])cc3)CC2)cc1 | 19.9% (inactive)
CCCS(=O)(=O)N1CCN(Cc2ccc(OC)c(OCc3ccccc3)c2)CC1 | -0.41% (inactive)
CCNc1nc(NCC)nc(C(=O)O)n1 | 54.9% (active)
C1=CC2CC1CC2CN1CCN(Cc2c[nH]c3ccccc23)CC1 (stereo unspecified) | -0.81% (inactive)
CC(C)(C)NCC(=O)Nc1c2c(nc3ccccc13)N(Cc1ccccc1)CC2 | 18.3% (inactive)
COc1cccc(CN2CCN(C/C=C/c3ccccc3)CC2)c1OC | 2.33% (inactive)
O=C(c1cccc(Cl)c1)N1CCN(Cc2cccnc2)CC1 | 16.8% (inactive)
CN1CCC(N2CCN(c3ccccc3Cl)CC2)CC1 | 10.4% (inactive)
CN1CCN(CCOCCOc2ccccc2Cl)CC1 | 6.9% (inactive)
COc1ccc(Br)cc1CN1CCN(C(=O)c2cccnc2)CC1 | 8.4% (inactive)
Cc1ccc(CN2CCN(Cc3ccncc3)CC2)cc1 | 15.2% (inactive)
CCc1ccc(OCCCCn2ccnc2)cc1 | -7.12% (inactive)
CS(=O)(=O)N1CCN(Cc2cccc(Cl)c2)CC1 | -2.19% (inactive)
C=CCn1c(SCC(=O)Nc2nc3ccccc3s2)nc(O)cc1=O | -1.3% (inactive)
CCCCCOc1ccc(OC(=O)c2ccc(-c3ccc(CCC)cn3)cc2)cc1 | 4.5% (inactive)
COc1cc(CN2CCN(Cc3ccc(OC)c(OC)c3)CC2)cc(OC)c1 | 4.54% (inactive)
O=C(O)CCCCCNC(=O)/C(=C\c1ccco1)NC(=O)c1ccccc1 | 25.9% (inactive)
CC(C)CO/N=C1\C[C@@H](O)[C@@H](O)[C@@H]2[C@@H]3C(=O)N([C@@H](C)c4ccccc4)C(=O)[C@@H]3CC[C@@H]12 | 3.51% (inactive)
O=C(c1cccs1)N1CCC(N2CCN(Cc3ccccc3)CC2)CC1 | 1.58% (inactive)
c1ccc(Oc2cccc(OCCCCn3cncn3)c2)cc1 | -15.6% (inactive)

SMILES | inhibition
Fc1cccc(Cl)c1Cn1nnc(-c2ccncc2)n1 | 13.6% (inactive)
CSc1nnc(SCc2nc3sc(C(=O)O)c(C)c3c(=O)[nH]2)s1 | 14.3% (inactive)
CCN(CCN(C)C)Cc1c(Cl)cccc1Cl | -9.82% (inactive)
CCc1cccc(OCCOCCn2ccnc2)c1 | 0.99% (inactive)
COc1ccc(CN2CCN(Cc3cc(OC)c(OC)c(OC)c3)CC2)cc1 | 1.87% (inactive)
Cc1ccc(C(C)C)c(OCC#CCN2CCNCC2)c1 | 7.61% (inactive)
CC(=O)NS(=O)(=O)c1ccc(-c2ccc(C=C(C#N)C#N)o2)cc1 | -19.5% (inactive)
COC(=O)C1(C)NC(c2ccc(C)cc2)C2C(=O)N(c3ccc(F)cc3)C(=O)C21 (stereo unspecified) | 11.8% (inactive)
CCCS(=O)(=O)N1CCN(Cc2cccc(Cl)c2)CC1 | 4.65% (inactive)
NC(=O)COC(=O)/C=C/c1ccc(I)o1 | 57.8% (active)
COc1ccc(OC)c(CN2CCN(Cc3ccc(Cl)cc3)CC2)c1 | 7.55% (inactive)
COc1cc(CN2CCN(Cc3ccc(Cl)cc3)CC2)c([N+](=O)[O-])cc1OC | 5.78% (inactive)
CC1CCCCC1NC(=O)CSc1nnc(-c2ccncc2)n1CCCN(C)C (stereo unspecified) | 8.82% (inactive)
CCN1CCN(CCCCOc2ccccc2F)CC1 | 6.76% (inactive)
N#Cc1nc(COc2cccc(Cl)c2)oc1NCCCn1ccnc1 | 43.8% (active)
Cc1cc(NC(=O)/C=C/C(=O)N(CC(=O)NC2CCCC2)c2ccc(F)cc2)no1 | 10.1% (inactive)
c1ccc(-c2ccccc2OCCNCCN2CCOCC2)cc1 | 16.9% (inactive)
COc1ccc2c(c1)CC(C(=O)Nc1ccc(-c3cn[nH]c3)cc1OCc1ccccc1)CO2 (stereo unspecified) | 56% (active)
CCOc1cccc(C2C(C(=O)OCCOc3ccccc3)=C(C)NC3=C2C(=O)CCC3)c1 (stereo unspecified) | 2.03% (inactive)
COc1ccc(Br)cc1CN1CCN(CCOCCO)CC1 | -4.85% (inactive)
CCOc1cc(CN2CCN(Cc3ccccn3)CC2)ccc1OC | 13.2% (inactive)
COc1cc2nc(-c3cccc(C(C)=O)c3)nc(N)c2cc1OC | -8.94% (inactive)
CN(CCC(=O)O)Cc1cccc(Cl)c1 | -8.04% (inactive)
O=S(=O)(c1ccc(F)cc1)N1CCN(Cc2ccccc2C(F)(F)F)CC1 | 3.94% (inactive)
O=C(Nc1ccc(-c2ccncc2)c(C(F)(F)F)c1)C1COc2ccccc2O1 (stereo unspecified) | 42.5% (active)
COc1ccc(CN2CCN(C3CCC(C)CC3)CC2)c(OC)c1OC (stereo unspecified) | 2.96% (inactive)

SMILES | inhibition
NS(=O)(=O)c1cccc(NC(=O)COc2ncnc3sc(-c4ccccc4)cc23)c1 | 13.3% (inactive)
O=[N+]([O-])c1ccccc1CN1CCN(Cc2cccnc2)CC1 | 14.6% (inactive)
CCC(C)c1ccccc1NC(=O)CN(C)CC(=O)Nc1ccccc1SC (stereo unspecified) | -6.92% (inactive)
Cc1cc(NC(=O)CSc2ccc(-c3ccccn3)nn2)no1 | 49% (active)
O=C(Cc1cccs1)N/N=C\C=C\c1ccco1 | 79.7% (active)
CCN1CCN(CC(=O)N/N=C/c2cccc(Cl)c2)CC1 | 2.25% (inactive)
CCN(C(=O)Cc1nc(N)n[nH]1)C1(C(=O)Nc2ccc(C)cc2)CCCCC1 | 81.1% (active)
Cc1cc(C(C)(C)C)ccc1OCCN1CCNCC1 | -3.14% (inactive)
COC(=O)C(C)CN1CCN(Cc2ccc3c(c2)OCO3)CC1 (stereo unspecified) | 1.84% (inactive)
O=S(=O)(c1ccc(Br)cc1Cl)N1CCN(CCc2ccncc2)CC1 | 11.6% (inactive)
Cc1ccc(C)n1C(Cc1ccccc1)C(=O)O (stereo unspecified) | 17% (inactive)
CCC(C)NCCOCCOc1cc(C)cc(C)c1C (stereo unspecified) | -6.95% (inactive)
CCN1CCN(CCOc2ccc(-c3ccccc3)cc2)CC1 | 9.66% (inactive)
CCOc1ccc(CN2CCCN(C)CC2)cc1 | 5.9% (inactive)
C/C(N)=C(/C#N)C(=O)COC(=O)c1c2c(nc3ccccc13)/C(=C/c1ccco1)CC2 | 90.7% (active)
COc1cc(Nc2ncnc3c2nc(N2CCOCC2)n3C(C)C)cc(OC)c1OC | -3.35% (inactive)
COc1ccc(CN2CCN(Cc3ccccc3OC)CC2)cc1Br | 5.52% (inactive)
N#Cc1ccc(OCC(=O)Nc2nc(-c3ccccn3)cs2)cc1 | 22.3% (inactive)
Cc1ccc(NC(=O)CNCCCSc2ccccc2)cc1C | 14.7% (inactive)
Cc1cnc(NCc2ccc3c(c2)OCO3)nc1Nc1ccccc1 | -0.48% (inactive)
CCN1CCN(CC(O)COc2cccc(C(=O)OC)c2)CC1 (stereo unspecified) | -4.86% (inactive)
COc1ccc2c(c1)CC(c1nc(Nc3ccc4cnccc4c3)c3ccccc3n1)CO2 (stereo unspecified) | 58.2% (active)
Cc1nc(NC2CC2)cc(-c2ccc(F)cc2)n1 | 12% (inactive)
